Measured values: PMC7862700, “An all-to-all approach to the identification of sequence-specific readers for epigenetic DNA modifications on cytosine”

Columns and labels:
Experiment in all cases: DAPPL (digital affinity profiling via proximity ligation, sequencing); 10 mM Tris-HCl pH 7.5, 50 mM NaCl, 1 mM DTT, 4% glycerol, room temperature, 30 min; GST-TFs on glutathione beads, 16-mer random dsDNA library, 0.1% formaldehyde crosslink after washing; high values mean tight binding
Settings in all cases: protein: recombinant; tags: N-terminal GST; dsDNA, one strand shown
[1] = molecular target: T1, FLI1 (Homo sapiens, UniProt Q01543 1-452)
T1 sequence: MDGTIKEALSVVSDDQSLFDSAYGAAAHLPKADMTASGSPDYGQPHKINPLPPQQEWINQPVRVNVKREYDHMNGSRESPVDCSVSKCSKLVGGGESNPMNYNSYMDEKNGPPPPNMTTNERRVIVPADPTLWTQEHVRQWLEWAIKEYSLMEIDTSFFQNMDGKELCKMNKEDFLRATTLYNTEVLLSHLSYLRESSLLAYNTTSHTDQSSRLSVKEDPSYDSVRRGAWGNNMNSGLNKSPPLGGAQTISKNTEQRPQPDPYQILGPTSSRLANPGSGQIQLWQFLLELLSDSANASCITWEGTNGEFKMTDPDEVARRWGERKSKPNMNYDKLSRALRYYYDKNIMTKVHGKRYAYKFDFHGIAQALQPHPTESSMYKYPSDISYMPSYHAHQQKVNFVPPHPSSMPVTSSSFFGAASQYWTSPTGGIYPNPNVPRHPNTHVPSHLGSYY
Summary of the method: (§1)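 Binding signal is given per hexamer as its read frequency for a factor divided by its frequency in the tag-only sample. GST-fused human transcription factors were expressed in yeast, captured on glutathione beads, barcoded with DNA and pooled with that sample, then incubated with 200 nmole of a 16-mer random double-stranded DNA library in Tris/NaCl/DTT/glycerol buffer for 30 min at room temperature. The pools were then washed, crosslinked, proximity-ligated, amplified by PCR and sequenced on an Illumina NextSeq500.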

[2] = molecular target: T2, ELK1 (Homo sapiens, UniProt P19419 1-428)
T2 sequence: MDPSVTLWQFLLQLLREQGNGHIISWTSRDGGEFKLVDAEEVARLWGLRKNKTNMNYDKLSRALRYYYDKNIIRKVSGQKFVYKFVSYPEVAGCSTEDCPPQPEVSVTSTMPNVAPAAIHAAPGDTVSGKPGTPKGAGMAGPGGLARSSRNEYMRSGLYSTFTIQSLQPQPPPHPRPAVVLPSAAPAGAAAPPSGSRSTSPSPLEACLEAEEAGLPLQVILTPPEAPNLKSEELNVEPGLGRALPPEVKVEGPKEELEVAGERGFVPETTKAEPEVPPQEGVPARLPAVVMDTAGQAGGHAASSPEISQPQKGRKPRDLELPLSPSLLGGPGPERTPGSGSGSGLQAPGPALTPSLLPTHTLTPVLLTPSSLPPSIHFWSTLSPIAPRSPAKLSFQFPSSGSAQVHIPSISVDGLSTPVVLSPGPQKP
Summary of the method: as §1

[3] = molecular target: T3, GABPA (Homo sapiens, UniProt Q06546 1-454)
T3 sequence: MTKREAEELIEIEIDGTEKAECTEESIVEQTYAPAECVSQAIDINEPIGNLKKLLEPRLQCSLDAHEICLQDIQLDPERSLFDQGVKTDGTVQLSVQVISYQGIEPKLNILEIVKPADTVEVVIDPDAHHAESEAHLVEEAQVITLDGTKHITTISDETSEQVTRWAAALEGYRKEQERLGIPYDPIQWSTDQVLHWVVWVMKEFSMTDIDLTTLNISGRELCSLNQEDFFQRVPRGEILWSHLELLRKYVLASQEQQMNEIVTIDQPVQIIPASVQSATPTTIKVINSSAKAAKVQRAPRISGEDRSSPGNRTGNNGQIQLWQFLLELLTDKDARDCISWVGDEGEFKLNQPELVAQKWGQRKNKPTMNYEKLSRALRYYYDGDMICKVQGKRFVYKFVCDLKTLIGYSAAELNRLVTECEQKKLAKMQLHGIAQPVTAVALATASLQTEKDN
Summary of the method: as §1

[4] = molecular target: T4, ERG (Homo sapiens, UniProt P11308 1-479)
T4 sequence: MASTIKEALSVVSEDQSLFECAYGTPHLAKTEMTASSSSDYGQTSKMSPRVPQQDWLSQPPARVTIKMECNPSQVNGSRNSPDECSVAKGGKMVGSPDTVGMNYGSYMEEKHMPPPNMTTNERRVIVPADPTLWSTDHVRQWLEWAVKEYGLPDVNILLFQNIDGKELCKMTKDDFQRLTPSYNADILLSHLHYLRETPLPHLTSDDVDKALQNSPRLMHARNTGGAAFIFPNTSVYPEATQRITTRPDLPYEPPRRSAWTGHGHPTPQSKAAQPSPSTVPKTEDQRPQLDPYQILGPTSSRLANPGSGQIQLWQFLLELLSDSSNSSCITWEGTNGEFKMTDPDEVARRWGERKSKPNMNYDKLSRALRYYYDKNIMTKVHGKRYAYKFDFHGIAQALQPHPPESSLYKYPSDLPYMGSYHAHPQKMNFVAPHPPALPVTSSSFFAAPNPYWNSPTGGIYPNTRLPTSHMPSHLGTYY
Summary of the method: as §1

[5] = molecular target: ELF1 (Homo sapiens, UniProt P32519 1-619)
Summary of the method: as §1

[6] = molecular target: T5, EHF (Homo sapiens, UniProt Q9NZC4 1-300)
T5 sequence: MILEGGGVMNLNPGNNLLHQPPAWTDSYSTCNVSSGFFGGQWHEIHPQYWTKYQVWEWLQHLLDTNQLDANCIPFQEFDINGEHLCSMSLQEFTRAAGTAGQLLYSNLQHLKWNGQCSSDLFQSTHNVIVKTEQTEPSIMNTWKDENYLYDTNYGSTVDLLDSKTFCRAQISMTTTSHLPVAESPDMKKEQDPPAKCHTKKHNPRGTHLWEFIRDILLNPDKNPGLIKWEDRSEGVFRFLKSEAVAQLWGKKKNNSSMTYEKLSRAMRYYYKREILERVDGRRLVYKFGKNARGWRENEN
Summary of the method: as §1

[7] = molecular target: SPI1 (Homo sapiens, UniProt P17947 1-270)
Summary of the method: as §1

[8] = molecular target: SPIB (Homo sapiens, UniProt Q01892 1-262)
Summary of the method: as §1

[9] = molecular target: T6, ELK3 (Homo sapiens, UniProt P41970 1-407)
T6 sequence: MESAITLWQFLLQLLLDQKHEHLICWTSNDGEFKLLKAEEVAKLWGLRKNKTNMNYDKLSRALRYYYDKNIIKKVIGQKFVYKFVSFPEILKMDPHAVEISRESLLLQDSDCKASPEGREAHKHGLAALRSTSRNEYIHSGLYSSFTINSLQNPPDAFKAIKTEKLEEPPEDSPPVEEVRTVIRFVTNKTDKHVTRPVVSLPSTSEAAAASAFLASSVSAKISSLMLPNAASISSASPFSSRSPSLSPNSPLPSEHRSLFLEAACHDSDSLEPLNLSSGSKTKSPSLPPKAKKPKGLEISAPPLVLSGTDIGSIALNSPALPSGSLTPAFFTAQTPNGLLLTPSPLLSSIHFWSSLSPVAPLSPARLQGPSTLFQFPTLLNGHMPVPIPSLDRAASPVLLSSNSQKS
Summary of the method: as §1

Sequence of ELF1 (P32519 whole entry): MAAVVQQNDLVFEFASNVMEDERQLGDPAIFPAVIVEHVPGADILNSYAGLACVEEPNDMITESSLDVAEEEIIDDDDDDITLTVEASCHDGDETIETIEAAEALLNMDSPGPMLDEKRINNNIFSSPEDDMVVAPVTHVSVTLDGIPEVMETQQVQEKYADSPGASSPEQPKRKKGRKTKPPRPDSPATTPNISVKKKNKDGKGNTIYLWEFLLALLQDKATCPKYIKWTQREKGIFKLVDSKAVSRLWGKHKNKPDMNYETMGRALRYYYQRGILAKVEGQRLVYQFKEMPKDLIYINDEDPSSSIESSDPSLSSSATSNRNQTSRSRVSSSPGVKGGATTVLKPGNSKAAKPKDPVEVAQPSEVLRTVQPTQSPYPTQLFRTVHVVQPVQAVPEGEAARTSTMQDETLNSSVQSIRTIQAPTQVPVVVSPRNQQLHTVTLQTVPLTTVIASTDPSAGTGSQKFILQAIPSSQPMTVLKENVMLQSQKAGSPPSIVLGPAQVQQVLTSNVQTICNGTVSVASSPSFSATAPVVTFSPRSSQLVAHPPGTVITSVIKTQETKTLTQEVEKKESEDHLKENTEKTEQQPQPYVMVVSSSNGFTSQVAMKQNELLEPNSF
Sequence of SPIB (Q01892 whole entry): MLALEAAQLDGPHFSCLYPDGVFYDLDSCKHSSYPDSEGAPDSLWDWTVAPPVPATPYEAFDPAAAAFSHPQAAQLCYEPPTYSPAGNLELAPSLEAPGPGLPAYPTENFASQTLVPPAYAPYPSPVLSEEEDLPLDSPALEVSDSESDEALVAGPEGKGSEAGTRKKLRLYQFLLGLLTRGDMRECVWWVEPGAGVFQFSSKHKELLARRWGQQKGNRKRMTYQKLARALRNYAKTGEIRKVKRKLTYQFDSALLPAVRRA

With CTATGG as the sequence, how does the binding signal [1] read?
Its binding signal is 1.25 fold enrichment (6-mer frequency, TF over GST control).

What about the binding signal [2] of the same sequence?
Its binding signal is 1.14 fold enrichment (6-mer frequency, TF over GST control).

What about the binding signal [3] of the same sequence?
The binding signal was 1.21 fold enrichment (6-mer frequency, TF over GST control).

And the binding signal [4]?
The binding signal was 1.15 fold enrichment (6-mer frequency, TF over GST control).

What about the binding signal [5] of the same sequence?
The binding signal was 1.19 fold enrichment (6-mer frequency, TF over GST control).

And the binding signal [6]?
The binding signal was 1.3 fold enrichment (6-mer frequency, TF over GST control).

And the binding signal [7]?
The binding signal was 1.17 fold enrichment (6-mer frequency, TF over GST control).

What about the binding signal [8] of the same sequence?
Its binding signal is 1.19 fold enrichment (6-mer frequency, TF over GST control).

What about the binding signal [9] of the same sequence?
Its binding signal is 1.2 fold enrichment (6-mer frequency, TF over GST control).
